PMC4552634, “A New Set of Chemical Starting Points with Plasmodium falciparum Transmission-Blocking Potential for Antimalarial Drug Discovery” (PLoS ONE, 2015)
The campaign covered roughly 13,000 compounds. About 3,200 (25%) showed an effect of 50% or more. The list shows a part of the results.

Test system: P. falciparum stage V gametocytes
Parameters: BacTiter-Glo ATP luminescence viability of purified stage V gametocytes in 384-well plates, per cent inhibition versus DMSO
Settings: 48 h, 5 µM; inhibitor

SMILES | % Inhibition [%]
O=C(Nc1nc2cc(S(=O)(=O)NCc3ccc(Cl)c(Cl)c3)ccc2n1CCCN1CCCC1)c1ccc(Cl)cc1 [TCMDC-141622] | 64.1
Oc1ccc(-c2ccccc2)cc1CN1CCCCCC1 [TCMDC-124203] | 12.06
Cc1cccc2[nH]c(-c3ccc(-c4cccc(CN5CCN(CCO)CC5)c4)cc3)nc12 [TCMDC-133029] | -7.664
CCN(CCCN1CCCCC1)c1cc(C)nc(Nc2ccc(C)c(Cl)c2)n1 [TCMDC-132438] | -8.632
O=C(CCN1CCCCC1)Nc1ccc(Nc2nccc(NCC(O)c3ccccc3)n2)cc1 (stereo not drawn) [TCMDC-136464] | -29.58
Cn1cc(C2CCN(CCCCNC(=O)c3ccc(C(=O)Nc4ccc(C#N)cc4)cc3)CC2)c2ccccc21 [TCMDC-138788] | -0.3465
CS(=O)(=O)c1ccc(-c2cnc(N)c(-c3cccc(CO)c3)c2)cc1 [TCMDC-133352] | 33.58
Cc1c(CNCCCNc2nc3ccccc3[nH]2)sc(C(F)F)c1Br [TCMDC-141323] | 13.37
Cc1cc(O)c(CN2CCN(Cc3cccs3)CC2)cc1C(C)C [TCMDC-124883] | -57.78
O=C(O)C(F)(F)F.O=C1CCCN1CCCNCc1cccc(-c2ccc(-c3nc4ccccc4[nH]3)s2)c1 [TCMDC-132749] | 78.47
CN(C)CCOc1cc(NC(=O)Nc2ccc(-c3ccncc3)c3ccccc23)ccc1I [TCMDC-139118] | 23.38
S=C(NCCCCCN1CCC(c2c[nH]c3ccccc23)CC1)Nc1cc(Cl)cc(Cl)c1 [TCMDC-139171] | -46.2
Cn1ncc2c3c(CCN4CCC(NCc5ccc6c(c5)NC(=O)CO6)CC4)c(Cl)cnc3ccc21 [TCMDC-136023] | 91.21
Cc1cccc(CN2CCCN(Cc3cccc(C(=O)Nc4ccc(C(C)(C)C)cc4)c3)CC2)c1 [TCMDC-135984] | -91.41
CN(c1cc(NC(=O)c2ccc(F)cc2)ccn1)C1CCN(Cc2ccc(C#N)cc2)CC1 [TCMDC-134979] | 11.6
O=C(/C=C/c1ccc(Cl)c(Cl)c1)NCCCCCCN1CCN(C(=O)Nc2ccc(F)c(Cl)c2)CC1 [TCMDC-135833] | -83.03
CC(=O)Nc1cccc(Nc2nccc(-c3c(-c4cccc(NC(=O)c5c(F)cccc5F)c4)nn4ncccc34)n2)c1 [TCMDC-135548] | -25.11
Cc1ccc(O)cc1Nc1ccnc2cc(-c3cccc(CNCCS(C)(=O)=O)c3)ccc12 [TCMDC-138472] | -16.38
O=c1cc(NCCCNCc2ccc(Cl)c(Cl)c2)[nH]c2cc(F)cc(F)c12 [TCMDC-139408] | -8.545
O=c1cc(NCCCNCc2ccc(Cl)c(Cl)c2)[nH]c2ccc(Oc3ccccc3)cc12 [TCMDC-139409] | 3.988

SMILES | % Inhibition [%]
CC(C)N1CCN(C(CN2CCN(CCCOc3cccc4ccccc34)CC2)c2ccc(F)cc2)CC1 (stereo not drawn) [TCMDC-135494] | 68.95
CN(C)CCNC(=O)[C@H](Cc1ccccc1)NC(=O)c1ccc(O)c(-c2ccc(Cl)c(Cl)c2)c1 [TCMDC-140864] | 22.21
COc1cc(F)c2ncc(F)c(CCN3C[C@H](CNCc4ccc5c(n4)NC(=O)CS5)[C@H](O)C3)c2c1 [TCMDC-136333] | 73.35
CC[C@]1(C)C[C@@H](NC(=O)NC(=O)c2ccc(OC)cc2)[C@]2(C)[C@H](C)CC[C@]3(CCC(=O)[C@H]32)[C@@H](C)[C@@H]1OC(=O)NC(=O)c1ccc(OC)cc1 [TCMDC-139025] | 34.49
COc1ccc2ccccc2c1CON1C(N)=NC(N)=NC1(C)C [TCMDC-131789] | 14.14
O=S(=O)(Nc1cc2c(cc1OCc1ccccc1)CCN(C1CCC1)CC2)c1ccc(-c2ccc(Cl)cc2)cc1 [TCMDC-136027] | -11.35
O=C(Nc1cccc(-c2cccc(-c3nc4ccc(C(F)(F)F)cc4[nH]3)c2)c1)Nc1ccc(F)c(F)c1F [TCMDC-133229] | 80.27
Fc1cccc(Nc2nc(NCc3ccc(OCc4ccccc4)cc3)nc(Nc3cccc(F)c3)n2)c1 [TCMDC-135137] | 60.27
CC(CN1CCN(C)CC1)C(=O)Nc1cccc(-c2ccc(-c3nc4ccc(C(F)(F)F)cc4[nH]3)cc2)c1 (stereo not drawn) [TCMDC-137152] | 80.48
Cc1ccc(Nc2nc(C)cc(Nc3cccc(NS(C)(=O)=O)c3)n2)cc1 [TCMDC-133449] | 22.69
Cn1cnc2c(SCc3ccc(OCc4ccccc4)cc3)ncnc21 [TCMDC-136496] | -19.47
CNC(=O)C1Cc2c([nH]c3cc(Cl)ccc23)C2(CCN(CCc3ccccc3)CC2)N1 (stereo not drawn) [TCMDC-141299] | -88.09
CCOC(=O)c1ccc(NC(=O)Nc2ccc(-c3cccc(-c4nc5ccccc5[nH]4)c3)cc2)cc1 [TCMDC-133270] | -42.41
Cc1noc(C)c1-c1cccc(CNCc2ccc(-c3cccc(-c4nc5ccccc5[nH]4)c3)cc2)c1.O=C(O)C(F)(F)F [TCMDC-132565] | -39.99
O=C(N[C@H]1CCN(Cc2ccc(OCCN3CCNCC3)c(Cl)c2)C1)c1ccc(Cl)c(Cl)c1 [TCMDC-140274] | 104.1
COc1ccc(C2CC(c3cccs3)=NN2C(=O)c2ccco2)cc1OC (stereo not drawn) [TCMDC-123796] | 12.69
COc1cc2nc(N3CCN(c4nc(N)c5cc(OC)c(OC)cc5n4)CC3)nc(N)c2cc1OC [TCMDC-123865] | 116.7
O=C(/C=C/c1cccs1)NC1CCC(CN2CCC(c3c[nH]c4ccccc34)CC2)CC1 (stereo not drawn) [TCMDC-139759] | 42.82
CCOC(=O)c1cn(CC)c2cc(N(C)CCc3ccc(OC)c(OC)c3)c(F)cc2c1=O [TCMDC-124159] | 16.46
